Laboratory results taken from PubChem BioAssay (NCATS).
Inconclusive results are not listed. Some structures have more than one record in an assay (separate samples or runs), and their calls can disagree. The source made the active and inactive calls. Calls follow the shape of the dose curve; as a rule, active = well fitted inhibition curve with a large enough effect; inconclusive = small, poorly fitted or top-dose-only effect; inactive = flat fitted curve, though single readings scatter.

Key:
Test in all cases: qHTS profiling for inhibitors of Plasmodium falciparum proliferation (AID 504749); also: nearly all actives have a fitted effect of over 60% in size
Settings in all cases: P. falciparum in erythrocytes, SYBR Green DNA, 72 h; series mostly up to 28.7 µM
AA1029 = test system: AA1029
Procedure, shortened: (§1)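 P. falciparum-infected erythrocytes (0.3% parasitemia, 2.5% hematocrit) incubated with compound 72 h at 37 C, 5% CO2. Parasite DNA detected by SYBR Green after lysis, overnight at room temperature; normalised to 0.29 uM artemisinin and DMSO.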

AS120 = test system: AS120
Procedure, shortened: as §1

ATS189 = test system: ATS189
Procedure, shortened: as §1

ATS95 = test system: ATS95
Procedure, shortened: as §1

C2A = test system: C2A
Procedure, shortened: as §1

CP185 = test system: CP185
Procedure, shortened: as §1

CP191 = test system: CP191
Procedure, shortened: as §1

CP192 = test system: CP192
Procedure, shortened: as §1

CP194 = test system: CP194
Procedure, shortened: as §1

CP201 = test system: CP201
Procedure, shortened: as §1

CP203 = test system: CP203
Procedure, shortened: as §1

CP211 = test system: CP211
Procedure, shortened: as §1

CP215 = test system: CP215
Procedure, shortened: as §1

CP217 = test system: CP217
Procedure, shortened: as §1

CP237 = test system: CP237
Procedure, shortened: as §1

CP238 = test system: CP238
Procedure, shortened: as §1

CP247 = test system: CP247
Procedure, shortened: as §1

CP250 = test system: CP250
Procedure, shortened: as §1

CP252 = test system: CP252
Procedure, shortened: as §1

CP256 = test system: CP256
Procedure, shortened: as §1

Measured: Potency
Potency is read from the fitted curve at half-maximal effect.

C#CC(C)(O)CC (centres undefined)
inactive: all assays above

S=C(S)N1CCNCC1
inactive: all assays above

O=C(CCl)c1ccc(Oc2ccc(C(=O)CCl)cc2)cc1
inactive: all assays above

CC(C)CCON=O
inactive: all assays above

FC(F)OC(F)(F)C(F)Cl (centres undefined)
inactive: all assays above

ClC(Cl)(Cl)Cl
inactive: all assays above

Clc1ccc(C2(Cn3cncn3)OCCO2)c(Cl)c1
inactive: all assays above

O=C/C=C/c1ccccc1
inactive: all assays above

O=C1C2CC=CCC2C(=O)N1SC(Cl)(Cl)Cl (centres undefined)
inactive: all assays above

N#CN
inactive: all assays above

CC(C)(C)c1cc(O)ccc1O
inactive: CP192 | CP201
8.91 µM (active) and inactive: AA1029 | CP252
active: AS120 8.91 µM | ATS189 10 µM | ATS95 7.94 µM | C2A 4.47 µM | CP191 11.2 µM | CP203 15.1 µM | CP215 10.7 µM | CP217 8.91 µM | CP237 6.31 µM | CP238 10 µM | CP247 4.47 µM | CP250 7.94 µM | CP256 11.2 µM
16.9 µM (active) and inactive: CP194
11.2 µM (active) and inactive: CP185
12 µM (active) and inactive: CP211

O=[N+]([O-])c1cc(I)c(O)c(I)c1
inactive: all assays above

[O]=[Cr](=[O])([OH])[O][Cr](=[O])(=[O])[OH]
active: CP237 11.2 µM
inactive: all other assays above

CCCC(C)(COC(N)=O)COC(=O)NC1CC1 (centres undefined)
inactive: all assays above

COc1ccc(OC)c(C(O)C(C)N)c1 (centres undefined)
inactive: all assays above

CC(C)(O)C1C2OC(=O)C1C1(O)CC3OC34C(=O)OC2C14C (centres undefined)
inactive: all assays above

NCC(O)c1cccc(O)c1 (centres undefined)
inactive: all assays above

O=C1CCCCC1CN1CCCCC1 (centres undefined)
inactive: all assays above

CCCCCCCCCC(=O)O[C@H]1CC[C@H]2[C@@H]3CCC4=CC(=O)CC[C@]4(C)[C@H]3CC[C@]12C
inactive: all assays above

Clc1ccc(Cl)cc1
inactive: all assays above

Clc1ccccc1Cl
inactive: all assays above

S=C=S
inactive: all assays above

ClC1C(Cl)C(Cl)C(Cl)C(Cl)C1Cl (centres undefined)
inactive: all assays above

C[N+]1(C)C2CCC1CC(OC(=O)c1c[nH]c3ccccc13)C2 (centres undefined)
inactive: all assays above

CC(Cc1ccccc1)NC=O (centres undefined)
inactive: all assays above

C[C@H]1CC[C@@H]2[C@@H](C)[C@H]3[C@H](C[C@H]4[C@@H]5CC=C6CC(O[C@@H]7O[C@H](CO)[C@H](O)[C@H](O[C@@H]8O[C@H](CO)[C@@H](O)[C@H](O)[C@H]8O)[C@H]7O[C@H]7O[C@@H](C)[C@H](O)[C@@H](O)[C@H]7O)CC[C@]6(C)[C@H]5CC[C@]34C)N2C1 (some centres undefined)
not listed: CP256
inactive: all other assays above
